Unmarked numbers belong to inactive results. Calls follow the shape of the dose curve; as a rule, active = well fitted curve in the direction sought with a large enough effect; inconclusive = small, poorly fitted or top-dose-only effect, or another doubt; inactive = no such curve, though single readings can be large; an effect the other way counts as inactive or inconclusive. Results filed as inconclusive are left out.
assay: MultiTox-Fluor Cytotoxicity Assay - LYMP1-003 - Dead Cells (AID 961); conditions: LYMP1-003 lymphoblastoid cells, dead-cell protease fluorescence; series mostly up to 92.2 µM; cytotoxicity (dead cells): at the top concentration; also: nearly all actives have a fitted effect of over 70% in size
Method in brief: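 LYMP1-003 lymphoblastoid, 2500 cells/well, 5 hr settle then 16 hr cpd at 37 C; MultiTox-Fluor reagent 60 min RT; Ex/Em 485/520 dead-cell signal; norm. DMSO = 0%, 15 uM tetraoctylammonium bromide = 100%; Hill AC50.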

**Q.** Which “cytotoxicity (dead cells)” value does the source give for `Cc1occc(=O)c1O` here?
**A.** -8.54%

**Q.** Which “cytotoxicity (dead cells)” value does the source give for `C=C(C)[C@H]1CC=C(C)C(=O)C1` here?
**A.** -7.73%

**Q.** With `COS(C)(=O)=O` as the molecule, how does the “cytotoxicity (dead cells)” value read?
**A.** -11.4%

**Q.** Which “cytotoxicity (dead cells)” value does the source give for `CC1=CC(=O)CC(C)(C)C1(O)/C=C/C(C)=C\C(=O)O` (centres undefined) here?
**A.** -10.8%

**Q.** With `C=CC(C)(O)CCC=C(C)C` (centres undefined) as the molecule, how does the “cytotoxicity (dead cells)” value read?
**A.** -7.81%

assay: MultiTox-Fluor Cytotoxicity Assay - LYMP1-003 - Live Cells (AID 962); conditions: LYMP1-003 lymphoblastoid cells, MultiTox-Fluor live-cell protease fluorescence; series mostly up to 92.2 µM; activity change, negative = fewer live cells: at the top concentration;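 also: 0% = DMSO only and full loss = 92 µM tetraoctylammonium bromide; cytotoxic hits lower the live-cell protease signal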
Method in brief: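 LYMP1-003 human lymphoblastoid cells (2500/well) in complete medium were preincubated 5 hr at 37 C, then exposed to compounds for 16 hr at 37 C. Live-cell protease cleavage of GF-AFC read by fluorescence (Ex/Em 405/510); AC50 from Hill fits.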

**Q.** For `Cc1occc(=O)c1O`, which “activity change, negative = fewer live cells” value is on record?
**A.** 1.3%

**Q.** With `C=C(C)[C@H]1CC=C(C)C(=O)C1` as the molecule, how does the “activity change, negative = fewer live cells” value read?
**A.** -1.1%

**Q.** For `COS(C)(=O)=O`, which “activity change, negative = fewer live cells” value is on record?
**A.** -3.17%

**Q.** Which “activity change, negative = fewer live cells” value does the source give for `CC1=CC(=O)CC(C)(C)C1(O)/C=C/C(C)=C\C(=O)O` (centres undefined) here?
**A.** 1.23%

**Q.** Which “activity change, negative = fewer live cells” value does the source give for `C=CC(C)(O)CCC=C(C)C` (centres undefined) here?
**A.** -1.81%

assay: Cell Viability - LYMP1-003 - Assay at 24 hr (AID 963); conditions: LYMP1-003 lymphoblastoid cell viability; series mostly up to 92.2 µM; viability change, negative = cytotoxic: at the top concentration;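 also: plate controls were DMSO only for no effect and tetraoctylammonium bromide positive control for full effect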
Method in brief: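 Human lymphoblastoid LYMP1-003 cells (2500/well) were rested 5 hr at 37 C, then exposed to compounds in complete medium for 24 hr at 37 C. Cellular ATP was quantified by CellTiter-Glo luminescence, and AC50 values came from Hill fits of concentration-response data.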

**Q.** For `Cc1occc(=O)c1O`, which “viability change, negative = cytotoxic” value is on record?
**A.** -1.89%

**Q.** Which “viability change, negative = cytotoxic” value does the source give for `C=C(C)[C@H]1CC=C(C)C(=O)C1` here?
**A.** -2.51%

**Q.** Which “viability change, negative = cytotoxic” value does the source give for `COS(C)(=O)=O` here?
**A.** 2.06%

**Q.** Which “viability change, negative = cytotoxic” value does the source give for `CC1=CC(=O)CC(C)(C)C1(O)/C=C/C(C)=C\C(=O)O` (centres undefined) here?
**A.** -2.01%

**Q.** For `C=CC(C)(O)CCC=C(C)C` (centres undefined), which “viability change, negative = cytotoxic” value is on record?
**A.** -0.454%

assay: Cell Viability - LYMP1-003 - Assay at 40 hr (AID 964); conditions: LYMP1-003 lymphoblastoid viability; series mostly up to 92.2 µM; activity change, negative = cytotoxic: at the top concentration; also: % is scaled to controls: 0 for no effect and ±100 for the full control effect; nearly all actives have a fitted effect of over 60% in size
Excerpt: (§1) NIH Chemical Genomics Center [NCGC]
(§2) NIH Molecular Libraries Screening Centers Network [MLSCN]
(§3) National Institutes of Environmental Health Sciences [NIEHS]
(§4) National Toxicology Program [NTP]
(§5) We have developed a 1536-well cell-based assay for quantitative high throughput screening (qHTS) against a number of cell lines to determine in vitro cytotoxicity of small molecules. This particular assay uses a human lymphoblastoid cell line (LYMP1-003) purchased from Coriell Institute for Medical Research.
(§6) NCGC Assay Protocol Summary:
(§7) The CellTiter-Glo luminescent cell viability assay (Promega) is a homogeneous method to measure the number of viable cells in culture. The end point readout of this assay is based on quantitation of intracellular ATP, an indicator of metabolic activity, using the luciferase reaction. Luciferase catalyzes the oxidation of beetle Luciferin to oxyluciferin and light in the presence of ATP. The luminescent signal is proportional to amount of ATP present.
(§8) Using the CellTiter-Glo luminescent cell viability assay, the amount of cellular ATP was measured in the lymphoblastoid cell line with complete culture medium following compound treatment for 40 hours. The assay was performed in opaque white Kalypsys 1536-well plates. In the screen, tetraoctylammonium bromide was used as positive control. Library compounds were measured for their ability to cause acute toxicity in the cell line, as reflected by a decrease in intracellular ATP levels, in a concentration-dependent manner. […] AC50 values were determined from concentration-response data modeled with the standard Hill equation.
(§9) qHTS protocol for CellTiter Glo lymphoblastoid cellular assay
(§10) [Step] [Parameter] [Value] [Description]
(§11) 1. Reagent; 5 uL; 2500 lymphoblastoid cells/well
(§12) 2. Time; 5 hr; 37 C incubation
(§13) 4. Controls; 23 nL; Tetraoctylammonium bromide 6.4pM to 92 uM
5. Time; 40 hr; 37 C incubation
(§14) 6. Reagent; 5 uL; CellTiter Glo reagent
(§15) 7. Time; 30 min; Room Temperature
(§16) 8. Detection; Luminescence; Viewlux plate reader
(§17) Keywords: cell viability, cytotoxicity, lymphoblastoid cell line, luminescence, NTPHTS, NTPHTS_NCGC, NIEHS, DSSTox, MLSMR, MLSCN, NIH Roadmap, qHTS, NCGC

**Q.** Which “activity change, negative = cytotoxic” value does the source give for `Cc1occc(=O)c1O` here?
**A.** -13.2%

**Q.** For `C=C(C)[C@H]1CC=C(C)C(=O)C1`, which “activity change, negative = cytotoxic” value is on record?
**A.** -7.34%

**Q.** For `COS(C)(=O)=O`, which “activity change, negative = cytotoxic” value is on record?
**A.** -7.15%

**Q.** With `CC1=CC(=O)CC(C)(C)C1(O)/C=C/C(C)=C\C(=O)O` (centres undefined) as the molecule, how does the “activity change, negative = cytotoxic” value read?
**A.** -4.47%

**Q.** For `C=CC(C)(O)CCC=C(C)C` (centres undefined), which “activity change, negative = cytotoxic” value is on record?
**A.** -3.42%

assay: Cell Viability - LYMP2-003 (AID 965); conditions: LYMP2-003 lymphoblastoid cell viability; series mostly up to 92.2 µM; activity change, negative = cytotoxicity: at the top concentration;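 also: cells exposed to compounds for 24 h before reading; 0% = DMSO only and full effect = 92 µM tetraoctylammonium bromide; nearly all actives have a fitted effect of over 50% in size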
Method in brief: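 Seed 2500 lymphoblastoid cells/well; incubate 5 hr, 37 C; add compounds; incubate 24 hr, 37 C; add CellTiter-Glo, 30 min RT; read luminescence. AC50 from Hill fit.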

**Q.** For `Cc1occc(=O)c1O`, which “activity change, negative = cytotoxicity” value is on record?
**A.** 17.1%

**Q.** Which “activity change, negative = cytotoxicity” value does the source give for `C=C(C)[C@H]1CC=C(C)C(=O)C1` here?
**A.** -2.28%

**Q.** With `COS(C)(=O)=O` as the molecule, how does the “activity change, negative = cytotoxicity” value read?
**A.** 18.5%

**Q.** For `CC1=CC(=O)CC(C)(C)C1(O)/C=C/C(C)=C\C(=O)O` (centres undefined), which “activity change, negative = cytotoxicity” value is on record?
**A.** 9.41%

assay: Cell Viability - LYMP2-004 (AID 966); conditions: LYMP2-004 lymphoblastoid cell viability, qHTS; series mostly up to 92.2 µM; activity change, negative = cytotoxicity: at the top concentration;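 also: plate controls were DMSO only for no effect and tetraoctylammonium bromide control for full effect; nearly all actives have a fitted effect of over 65% in size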
Excerpt: as §1, §2, §3, §4
as §5, with “(LYMP2-004)” for “(LYMP1-003)”
as §6, §7
as §8, with “24” for “40”
as §9, §10, §11, §12, §13
5. Time; 24 hr; 37 C incubation
as §14, §15, §16, §17

**Q.** For `Cc1occc(=O)c1O`, which “activity change, negative = cytotoxicity” value is on record?
**A.** 6.26%

**Q.** Which “activity change, negative = cytotoxicity” value does the source give for `C=C(C)[C@H]1CC=C(C)C(=O)C1` here?
**A.** 20.1%

**Q.** For `COS(C)(=O)=O`, which “activity change, negative = cytotoxicity” value is on record?
**A.** 11.9%

**Q.** Which “activity change, negative = cytotoxicity” value does the source give for `CC1=CC(=O)CC(C)(C)C1(O)/C=C/C(C)=C\C(=O)O` (centres undefined) here?
**A.** 6.04%

**Q.** For `C=CC(C)(O)CCC=C(C)C` (centres undefined), which “activity change, negative = cytotoxicity” value is on record?
**A.** 15.2%

assay: Cell Viability - LYMP2-005 (AID 967); conditions: LYMP2-005 lymphoblastoid cell viability; series mostly up to 92.2 µM; activity change, negative = viability loss: at the top concentration;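 also: plate controls were DMSO only for no effect and 92 µM tetraoctylammonium bromide control for full effect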
Method in brief: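 Acute cytotoxicity is scored as a concentration-dependent drop in intracellular ATP in human lymphoblastoid LYMP2-005 cells after 24 h compound treatment. ATP is quantified by luciferase luminescence, and AC50 is derived by Hill-equation modelling.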

**Q.** For `Cc1occc(=O)c1O`, which “activity change, negative = viability loss” value is on record?
**A.** -19.4%

**Q.** For `C=C(C)[C@H]1CC=C(C)C(=O)C1`, which “activity change, negative = viability loss” value is on record?
**A.** -0.799%

**Q.** With `COS(C)(=O)=O` as the molecule, how does the “activity change, negative = viability loss” value read?
**A.** 15%

**Q.** For `CC1=CC(=O)CC(C)(C)C1(O)/C=C/C(C)=C\C(=O)O` (centres undefined), which “activity change, negative = viability loss” value is on record?
**A.** 16.9%

**Q.** With `C=CC(C)(O)CCC=C(C)C` (centres undefined) as the molecule, how does the “activity change, negative = viability loss” value read?
**A.** 11.6%

assay: Cell Viability - LYMP2-009 (AID 968); conditions: LYMP2-009 lymphoblastoid cell viability; series mostly up to 92.2 µM; activity change, negative = viability loss: at the top concentration;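 also: 0% = DMSO alone and the full-kill end = tetraoctylammonium bromide at 92 µM; nearly all actives have a fitted effect of over 55% in size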

**Q.** With `Cc1occc(=O)c1O` as the molecule, how does the “activity change, negative = viability loss” value read?
**A.** -4.59%

**Q.** Which “activity change, negative = viability loss” value does the source give for `C=C(C)[C@H]1CC=C(C)C(=O)C1` here?
**A.** -1.95%

**Q.** For `COS(C)(=O)=O`, which “activity change, negative = viability loss” value is on record?
**A.** -8.46%

**Q.** With `CC1=CC(=O)CC(C)(C)C1(O)/C=C/C(C)=C\C(=O)O` (centres undefined) as the molecule, how does the “activity change, negative = viability loss” value read?
**A.** -4.39%

**Q.** For `C=CC(C)(O)CCC=C(C)C` (centres undefined), which “activity change, negative = viability loss” value is on record?
**A.** -0.487%

assay: Cell Viability - LYMP2-011 (AID 969); conditions: LYMP2-011 lymphoblastoid cells viability; series mostly up to 92.2 µM; viability change, negative = cytotoxic: at the top concentration;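 also: 0% = DMSO only and full inhibition = 92 µM tetraoctylammonium bromide; nearly all actives have a fitted effect of over 60% in size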
Method in brief: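 Human lymphoblastoid cells (2500/well) were plated in complete medium, preincubated 5 hr at 37 C, then exposed to compounds for 24 hr at 37 C. Intracellular ATP was read by CellTiter-Glo luminescence, and AC50 came from Hill-equation concentration-response fits.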

**Q.** Which “viability change, negative = cytotoxic” value does the source give for `Cc1occc(=O)c1O` here?
**A.** -4.26%

**Q.** With `C=C(C)[C@H]1CC=C(C)C(=O)C1` as the molecule, how does the “viability change, negative = cytotoxic” value read?
**A.** 5.81%

**Q.** For `COS(C)(=O)=O`, which “viability change, negative = cytotoxic” value is on record?
**A.** 3.05%

**Q.** For `CC1=CC(=O)CC(C)(C)C1(O)/C=C/C(C)=C\C(=O)O` (centres undefined), which “viability change, negative = cytotoxic” value is on record?
**A.** -2.92%

**Q.** Which “viability change, negative = cytotoxic” value does the source give for `C=CC(C)(O)CCC=C(C)C` (centres undefined) here?
**A.** -0.889%
